# Assay outcomes as filed in PubChem BioAssay.
# A selection: hits, their analogues and other compounds. The true share with any hit is near 32%.
# CYP2C19 act – human CYP2C19 activators, primary screen, biochemical, luminescence. recombinant CYP2C19, luciferin-H EGE luminescence; stronger effect = higher value; 0 = fully inhibited enzyme, 1 = untreated enzyme. activation factor at 5 µM. 96,000 tested, under 10 active. AID 1025, 2008;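 active means activation factor of at least 2 at 5 µM in the primary screen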;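 further: 0 = wells with 2.5 mM tranylcypromine and 1 = vehicle-only wells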
# Target sequence (P33261 whole entry, looked up): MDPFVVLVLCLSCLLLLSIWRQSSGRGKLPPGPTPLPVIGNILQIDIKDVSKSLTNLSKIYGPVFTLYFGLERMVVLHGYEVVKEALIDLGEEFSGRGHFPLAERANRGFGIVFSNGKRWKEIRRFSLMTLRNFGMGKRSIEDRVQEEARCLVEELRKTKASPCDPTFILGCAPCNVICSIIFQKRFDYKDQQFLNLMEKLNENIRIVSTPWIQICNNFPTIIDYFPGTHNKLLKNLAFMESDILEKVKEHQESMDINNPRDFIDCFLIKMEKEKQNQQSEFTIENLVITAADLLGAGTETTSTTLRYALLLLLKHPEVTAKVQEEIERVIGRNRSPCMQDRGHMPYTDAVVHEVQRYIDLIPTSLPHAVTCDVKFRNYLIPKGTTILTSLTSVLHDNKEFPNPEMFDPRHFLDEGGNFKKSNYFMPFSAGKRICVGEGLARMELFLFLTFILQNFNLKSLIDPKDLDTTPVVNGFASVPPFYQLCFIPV
# CYP2C19 inh – blockers of cytochrome P450 2C19 activity – biochemical, luminescence, ADME assay, primary screen. CYP2C19 Supersomes, luciferin-H EGE luminescence, 30 min. inhibition, % at 5 µM. 96,000 tested, 21% active;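 active means CYP2C19 inhibition above a set limit at 5 µM in the primary screen, cut at about 50% in these data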;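 further: plate controls were negative control wells for no effect and 2.5 mM tranylcypromine positive control for full effect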
# CYP2C9 act – human CYP2C9 activators, primary screen, biochemical, luminescence; recombinant CYP2C9, luciferin-H conversion; stronger effect = higher value; factor 1 = untreated enzyme, 0 = blocked; activation factor at 5 µM; 96,000 tested, 1.4% active; AID 1024, 2008;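 active means activation factor of 2 or more for CYP2C9 at a 5 µM dose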;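 further: 0 = sulfaphenazole-blocked wells and 1 = vehicle-only wells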
# CYP2C9 inh – blockers of cytochrome P450 2C9 activity – biochemical, luminescence, ADME assay, primary screen. P11712. 96,000 tested, 20% active. inhibition, % at 5 µM. CYP2C9 Supersomes, luciferin-H conversion;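 active means blocking of liver enzyme CYP2C9 beyond about 50% at 5 µM, limit read from the data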
# PostGolgi ctrl – growth inhibition of yeast control strain, primary screen, counter-screen for post-Golgi transport modulator project; 98,000 tested, 5% active; efflux-deficient yeast background strain, growth absorbance A615, 16 h; AID 738, 2007; inhibition, % at 10 µM
# PostGolgi yeast – phenotypic screen on post-Golgi transport, primary screen; post-Golgi transport phenotypic cell assay; inhibition, % at 10 µM; 98,000 tested, 0.9% active; AID 739, 2007;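 further: yeast cells grown in 1536-well plates; yeast grown about 18 h at 30C before absorbance read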
# Active calls of the source: *. Unless noted, no stated cut-off is given here; in the data, active means inhibition above about 30%; inactive means the rest.
SMILES,CYP2C19 act,CYP2C19 inh,CYP2C9 act,CYP2C9 inh,PostGolgi ctrl,PostGolgi yeast
CCN1C(=O)c2cccc3c(NC(=O)c4ccc(S(=O)(=O)N(C)C)cc4)ccc1c23,0.9,13,0.6,36,4,-1
COc1ccc(CCNC(=O)COc2ccc(S(=O)(=O)NC(C)C)cc2Cl)cc1OC,0.4,65*,0.1,86*,3,-2
C=CCNc1oc(-c2cccc3ccccc23)nc1C#N,1,4,0.9,13,8,2
Cc1ccc(-c2noc(CCC(=O)N3CCCC3)n2)cc1,0.5,52*,0.5,52*,4,2
COc1ccc(-c2ccc(SCC(=O)Nc3cc(C)on3)nn2)cc1OC,1,3,0.7,35,11,5
COc1ccc(C2=Nn3c(nnc3-c3ccncc3)SC2)cc1OC,0.7,26,0.4,61*,1,3
CCOC(=O)c1c(C2COc3ccccc3O2)csc1NC(=O)c1ccco1 (configuration not stated),1,-4,0.5,48,0,-4
COc1cc2c(C(=O)N3CCCc4ccccc43)cn(C)c(=O)c2cc1OC,0.7,26,0.9,11,-2,-4
O=C(NCc1cccnc1)c1cccc(S(=O)(=O)N2CCOCC2)c1,0.4,61*,0.8,24,4,-5
Cc1cccc(Oc2cc(N)cc([N+](=O)[O-])c2)c1,0.4,60*,0.7,34,22,6
O=C(COC(=O)C1(c2ccc(F)cc2)CCCC1)N1CCN(C(=O)c2ccco2)CC1,0.3,73*,0.2,82*,1,15
COc1ccc2c(c1OC)C(=O)N1N=C(c3ccc(O)cc3)CC21 (configuration not stated),1,0,2.4*,-144,12,-5
COc1cccc(N/C=C(\C#N)c2ccc(OCCCF)cc2)c1,0.9,14,0.6,42,4,-2
O=C(Cn1nnc2ccccc21)NC1CCCCC1,0.5,55*,1,-1,5,9
Cc1cc(NS(=O)(=O)c2ccc(NC(=O)CCCOc3ccc(Cl)cc3)cc2)no1,0.8,22,0.4,58*,7,-4
CCOC(=O)CON1C(=O)c2ccccc2C1=O,0.9,6,0.8,19,2,11
COc1ccc(C(=O)Nc2oc(-c3ccccc3)c(-c3ccccc3)c2C#N)cc1,0.5,47,0.2,77*,22,-17
COc1ccc(C2CN=NC23CCCc2ccccc2C3=O)cc1 (configuration not stated),0.4,59*,0.5,48,21,2
O=C(Nc1ccccc1C(=O)O)c1ccc(NC(=O)c2ccc(Br)o2)cc1,0.8,23,0.2,78*,-3,1
O=C(CSc1nccn1-c1ccccc1)c1ccc(Cl)cc1,0.3,74*,0.6,36,5,-6
O=c1c(-c2ccnn2-c2ccc(F)cc2)cnc2n1CCS2,0.2,79*,0.9,8,-2,5
CCCCCn1c(N2CCOCC2)nc2c1c(=O)n(CC(N)=O)c(=O)n2C,1.1,-11,1.1,-8,5,5
COc1ccc(-n2nnnc2SCC(=O)Nc2cccc(C)n2)cc1OC,0.7,26,0.4,58*,11,-2
COc1cc(C2/C(=C(\O)c3cc(C)ccc3C)C(=O)C(=O)N2CCN(C)C)ccc1O (configuration not stated),0.8,16,1,-3,-5,-18
Cc1c(C)n(C(=O)CN2CCC(C)CC2)c2ccccc12,0.4,57*,1.1,-7,16,-8
Cc1cc(S(=O)(=O)NCCc2ccccc2)c(C)s1,0.7,32,0.5,47,13,-3
CCCn1nnc(NC(=O)c2ccccc2Cl)n1,1,1,1.2,-16,-6,7
Cc1ccc(NS(=O)(=O)c2ccc(OCC(=O)N3CCOCC3)cc2)cc1,0.4,57*,0.5,47,33*,2
